The values that follow come from PubChem BioAssay AID1745845 (National Center for Advancing Translational Sciences (NCATS), 2022).

Molecules are shown by their SMILES. The whole screen tested about 360,000 compounds, of which about 2,600 (0.72%) were called active. A call without a number means that no potency is given here. Not shown: some 5% with an inconclusive outcome. The call rests on the fitted dose curve; in most records, active means well fitted inhibition curve with a large enough effect; inconclusive means small, poorly fitted or top-dose-only effect; inactive means no such curve, though single readings can be large or run the other way. The full list was thinned out, with actives kept by preference.
Potency means the concentration at half of the fitted maximal effect.

The experiment can be described thus: Primary qHTS for Inhibitors of ATXN expression. Further: nearly all actives have a fitted effect of over 55% in size. The note with it: HEK-293 ATXN2-luciferase reporter, luminescence, 24 h; series mostly up to 57 µM. Summed up: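 qHTS (up to 57 uM final) was run with 24 h compound exposure of reporter cells at 37 °C. Each well was multiplexed: SteadyGlo luminescence measured ATXN2-luciferase expression after a fluorogenic Gly-Phe-AFC viability readout (25 uM final).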
(Quantitative high-throughput screening tests each substance at several concentrations.)
For the compound `CCOC(=O)c1c(C)[nH]c(C)c1S(=O)(=O)N1CCCC(C(=O)NCc2ccccc2Cl)C1` (configuration not stated), the Potency entry is “inactive”.

Turning to `O=C(Nc1ccc2oc(-c3ccc(O)c(Br)c3)nc2c1)c1cc2ccccc2o1`, the Potency result was “inactive”.

Take `CC(C)CC(=O)NCC(c1ccc2c(c1)OCO2)N1CCN(c2ccc(F)cc2)CC1` (configuration not stated): the Potency result is “inactive”.

On to `COc1cc(Cl)cn2c(-c3cccc(NC4CNC4)n3)cnc12`, for which the Potency entry was “inactive”.

Turning to `COc1ccc(Cl)cc1N(CC(=O)N/N=C/c1ccc(OCC(N)=O)cc1)S(C)(=O)=O`, the Potency result is “inactive”.

Turning to `OC(c1ccc(Cl)cc1)c1ncc(-c2ccc(Cl)cc2)[nH]1` (configuration not stated), the Potency entry is “inactive”.

As to `COc1cccc(-c2nc(S(=O)(=O)c3ccc(C)cc3)c(NCc3ccccc3)o2)c1`, the Potency result is “inactive”.

Turning to `CC=CC[C@@H](C)C(=O)[C@H]1C(=O)N[C@@H](C(C)C)C(=O)N(C)CC(=O)N(C)[C@@H](CC(C)C)C(=O)N[C@@H](C(C)C)C(=O)N(C)[C@@H](CC(C)C)C(=O)N[C@@H](C)C(=O)N[C@H](C)C(=O)N(C)[C@@H](CC(C)C)C(=O)N(C)[C@@H](CC(C)C)C(=O)N(C)[C@@H](C(C)C)C(=O)N1C`, the Potency result is “inactive”.

Take `O=C(NC1=CC(=O)c2ccccc2C1=O)c1ccccc1`: the Potency was 7.94 µM (active).

With `CN(C)C(=O)c1cccc(-c2cnc3sc(NCc4ccc5c(c4)OCO5)nn23)c1`, the Potency entry is “inactive”.

Regarding `CC(C)C[C@H]1CNC(=S)N1C[C@H]1CCCN1C[C@H](Cc1ccc(O)cc1)N1C[C@H](Cc2ccc(O)cc2)N(CC2CCCCC2)C1=S`, the Potency was 28.2 µM (active).

Consider `CCOC(=O)c1ccc(NC(=O)CCn2cnnn2)cc1`, for which the Potency entry is “inactive”.

Regarding `COc1ccccc1NC(=O)CC(NCCN(C)C)C(=O)O` (configuration not stated), the Potency result was “inactive”.

Turning to `Cc1ccc(C)c(N2CCN(C(=O)CN3C(=O)COc4ccc(S(=O)(=O)N5CCCCCC5)cc43)CC2)c1`, the Potency entry is “inactive”.

`COc1ccc(-c2nnc(SCC(=O)Nc3ccccc3C)o2)cc1OC`: the Potency result is “inactive”.

As to `O=C(Nc1ccc(O)c(-c2nc3ccccc3o2)c1)c1ccc(-c2cccc(Cl)c2)o1`, the Potency result is “inactive”.

As to `COc1ccccc1OCCNCC(O)COc1cccc2[nH]c3ccccc3c12` (configuration not stated), the Potency was 28.2 µM (active).

`CCOC(=O)c1cnc(-n2nc(C)cc2C)nc1NNc1cc(C)nc(-c2ccccc2)n1`: the Potency was 7.08 µM (active).

With `CC(C)(C)c1nc(-c2cccc(NS(=O)(=O)c3c(F)cccc3F)c2F)c(-c2ccnc(N)n2)s1`, the Potency entry was “inactive”.

For `Cc1nc2c(OCc3ccc(Cl)cc3Cl)cccn2c1N(C)CC1CC1`, the Potency result is “inactive”.

Take `CCCCN1C(=O)C(C)=C(C)C1OCCc1ccc(OC)c(OC)c1` (configuration not stated): the Potency entry was “inactive”.

As to `CC(C)(C)OC(=O)N1CCC(c2c(C(=O)N3CCc4ccccc4C3)cnn2-c2ccc(F)cc2)CC1`, the Potency entry is “inactive”.

Turning to `COc1ccc(-c2noc(CSc3nnc(-c4ccccc4)n3-c3ccc(F)cc3)n2)c(OC)c1`, the Potency entry was “inactive”.

As for `CCN(CC)CCOC(=O)c1ccc(NC(=O)CNC(=O)c2ccccc2)cc1`, the Potency result is “inactive”.

As to `O=C(Nc1nnc(-c2ccccc2F)s1)c1ccccc1F`, the Potency entry is “inactive”.

`COc1cc(Nc2ncc(F)c(Nc3ccc4c(n3)NC(=O)C(C)(C)O4)n2)cc(OC)c1OC`: the Potency result was “inactive”.

For the compound `Cc1oc2ccc(O)c(CN3CCC(C)CC3)c2c1C(=O)Nc1ccccc1`, the Potency result is “inactive”.

As to `CO[C@]1(NC(=O)CSC(F)F)C(=O)N2C(C(=O)O)=C(CSc3nnnn3CCO)CO[C@H]21`, the Potency result is “inactive”.

For the compound `CCOC(=O)/C(=N\Nc1ccccc1[N+](=O)[O-])c1csc(Nc2ccccc2)n1`, the activity change, negative = inhibition was -8.65% [at 11.3 µM] (inactive).

In the case of `COc1ccc(CNc2nc(-c3ccccc3)nn2C(=O)c2ccccc2OC)cc1`, the Potency result was “inactive”.

For `O=C(NCCC1=CCCCC1)c1ccc2c(c1)N(Cc1ccccc1F)C(=O)c1ccccc1S2(=O)=O`, the Potency entry was “inactive”.

For the compound `O=C(NCc1ccccc1)C1CCN(S(=O)(=O)c2ccc3[nH]c(=O)ccc3c2)CC1`, the Potency entry was “inactive”.

As to `Cc1ccccc1CSc1nc(-c2ccccc2)nc2c1Cc1c(CO)cnc(C)c1O2`, the Potency result is “inactive”.

Turning to `CCCC(C(=O)OCCN(CC)CC)(c1ccccc1)c1ccccc1`, the Potency was 31.6 µM (active).

As to `CC1=C(C(=O)N(C(C)C)C(C)C)CC(CC(=O)NCCCCc2ccccc2)C(=O)N1CCC1=CCCCC1` (configuration not stated), the Potency result is “inactive”.

As to `CN(Cc1ccc(F)cc1)C(=O)CN1C(=O)c2ccccc2S1(=O)=O`, the Potency result was “inactive”.

Regarding `COC(=O)[C@@]1(Sc2ccc(C)cc2)CC(=O)N(c2cccc(SC)c2)[C@@H]1c1ccccc1`, the Potency result is “inactive”.

`C/C(=N\NC(=O)c1ccccc1F)c1ccccn1`: the Potency was 3.98 µM (active).

With `CCOc1ccc(OCC)c(NC(=O)c2c(C)nn(-c3ccccc3)c2-n2cccc2)c1`, the Potency entry was “inactive”.

Consider `C=CCn1c(COc2cccc3cccnc23)nnc1SCC(=O)OC`, for which the Potency result was “inactive”.

As to `C[C@H]1C[C@H]2[C@@H]3CCC4=CC(=O)C=C[C@]4(C)[C@@H]3C(=O)C[C@]2(C)[C@@]1(O)C(=O)CO`, the Potency entry is “inactive”.

On to `COC(=O)[C@]12CCCCC=C1N(CCC1=CCCCC1)C(=O)[C@H](CC(=O)NCC1CCCCC1)C2`, for which the Potency result is “inactive”.

`Cc1oc2ccc(O)c(CN3CCOCC3)c2c1C(=O)Nc1cccc(Cl)c1C`: the Potency entry is “inactive”.

Consider `CCc1nc2c(OCc3cccc(OC)c3)cccn2c1N(C)C(=O)C(C)C`, for which the Potency entry is “inactive”.

Take `COc1ccc(OC)c(NC(=O)/C=C/c2ccc(C)o2)c1`: the Potency result is “inactive”.

Regarding `NC(=O)C1(Nc2ccccc2Cl)CCCC1`, the Potency entry was “inactive”.

In the case of `COc1ccccc1CNC(=O)C(=O)NCC(c1cccs1)S(=O)(=O)c1cccs1` (configuration not stated), the Potency entry is “inactive”.

Consider `COc1ccccc1-n1nnnc1S(=O)(=O)Cc1ccc(Cl)cc1`, for which the Potency was 14.1 µM (active).

Take `COC(=O)/C=C(/C)N`: the Potency result is “inactive”.

`Cc1cc(NC(=O)/C=C/C(=O)N(CC(=O)NC2CCCC2)c2ccc(F)cc2)no1`: the Potency entry is “inactive”.

Take `CC1=CC(C)(C)Nc2ccc(OC(=O)CN3C(=O)C4CCCCC4C3=O)cc21` (configuration not stated): the Potency is 31.6 µM (active).

Consider `CC(C)(C)NC(=O)NC(=O)COC(=O)Cc1ccc(Cl)cc1Cl`, for which the Potency entry is “inactive”.

Take `O=C(CCN1CCN(C/C=C/c2ccccc2)CC1)Nc1ccccc1Cl`: the Potency result was “inactive”.

Regarding `COCOCCn1cc(CN2CCS(=O)(=O)N(Cc3ccc(-c4ccc(OC)cc4)cc3)C(CC(C)C)C2=O)nn1` (configuration not stated), the Potency is 28.2 µM (active).

Consider `Cc1nnc(N2CCC(C(=O)Nc3ccc(F)cc3)CC2)c2nn(-c3ccc(Cl)cc3)c(C)c12`, for which the Potency was 25.1 µM (active).

On to `CC1CCCN(C(=O)CN2C(=O)c3ccccc3S2(=O)=O)C1` (configuration not stated), for which the Potency entry was “inactive”.

As for `CN(C)C(=O)c1cccc(-c2cnc3c(NC=O)cc(-c4ccc(F)cc4)cn23)c1`, the Potency was 25.1 µM (active).
